Experimental findings from PubChem BioAssay are described below.

Test [1] deals with Plasmodium falciparum Sir2 (PF13_0152, Sir2A). Kind of test: pfSir2 binders on small-molecule microarrays, primary screen, biochemical, small-molecule microarray, 635 nm fluorescence (AID 1098).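 Note: score merges spot fluorescence intensity with its signal-to-noise ratio.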 As to conditions: small-molecule microarray binding, fluorescence 635 nm; higher = more signal.
Test [2] is described as follows: small-molecule microarray binders of probe aDKK1, primary screen, biochemical, biotinylated probe, 635/667 nm fluorescence (AID 1099).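 Note: score merges 667nm spot fluorescence with signal to noise across triplicate slides.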 As to conditions: higher = more signal.
Test [3] can be described thus: small-molecule microarray binders of probe aCHRDL2, primary screen, biochemical, biotinylated probe, 635/667 nm fluorescence (AID 1100). As to conditions: higher = more signal.
A short description of test [4]: splicing luciferase reporter signal modulators, primary screen, spliceosome inhibition project, cell-based, HEK293, splice +/- reporter (AID 1101).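 Note: HEK293 cells carrying a splicing-competent luciferase reporter gene; test concentration not given here.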 The conditions noted are these: luminescence, 24 h, higher = more signal, called active from +8 up or from −8 down.
The target in test [5] is Fibroblast growth factor 10 (Homo sapiens) (UniProt O15520). Put plainly: FGF10 binders on small-molecule microarrays, primary screen, biochemical, small-molecule microarray, 635 nm fluorescence (AID 1102). As to conditions: FGF10 binding, fluorescence 635 nm, higher = more signal.
Fibroblast growth factor 10 (Homo sapiens), sequence (O15520 whole entry, looked up): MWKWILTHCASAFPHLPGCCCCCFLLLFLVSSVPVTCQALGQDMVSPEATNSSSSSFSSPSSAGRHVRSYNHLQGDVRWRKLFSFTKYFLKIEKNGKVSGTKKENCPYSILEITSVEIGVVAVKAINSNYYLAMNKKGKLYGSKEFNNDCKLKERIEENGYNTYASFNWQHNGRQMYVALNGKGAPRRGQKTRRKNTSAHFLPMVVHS
For test [6], the system named is glycogen synthase kinase-3 (GSK3A per assay name; protocol says GSK3B). Kind of test: GSK3 binders on small-molecule microarrays, primary screen, biochemical, small-molecule microarray, 635 nm fluorescence, GSK3A (AID 1103). Note: the record names both GSK3A and GSK3B. The conditions noted are these: small-molecule microarray binding, fluorescence 635 nm; higher = more signal.
Test [7] addresses Epidermal growth factor receptor (Homo sapiens) (UniProt P00533). Put plainly: EGFR binders on small-molecule microarrays, primary screen, biochemical, small-molecule microarray, 635 nm fluorescence (AID 1104).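 Note: score merges 667 nm emission intensity with spot signal to noise over triplicate slides.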 The conditions noted are these: EGFR binding, higher = more signal.
Test [8] deals with Follistatin-related protein 3 (Homo sapiens) (UniProt O95633). Kind of test: FSTL3 binders on small-molecule microarrays, primary screen, biochemical, small-molecule microarray, 635 nm fluorescence (AID 1105).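 Note: score merges emission near 667 nm and signal to noise per printed spot across three slides.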 As to conditions: FSTL3 binding, higher = more signal.
Follistatin-related protein 3 (Homo sapiens), sequence (O95633 whole entry, looked up): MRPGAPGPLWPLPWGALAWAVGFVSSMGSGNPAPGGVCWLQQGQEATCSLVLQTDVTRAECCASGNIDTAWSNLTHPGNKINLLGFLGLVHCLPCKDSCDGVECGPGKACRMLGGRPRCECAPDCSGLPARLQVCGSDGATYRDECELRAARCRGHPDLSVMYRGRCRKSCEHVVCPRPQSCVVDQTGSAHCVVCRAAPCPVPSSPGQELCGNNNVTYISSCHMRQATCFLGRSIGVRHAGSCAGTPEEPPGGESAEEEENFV
The target of test [9] is Dickkopf-related protein 1 (Homo sapiens) (UniProt O94907). Put plainly: DKK1 binders on small-molecule microarrays, primary screen, biochemical, small-molecule microarray, 635 nm fluorescence scan (AID 1106).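 Note: score merges emission near 667 nm with signal to noise over three replicate slides.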 As to conditions: DKK1 binding, higher = more signal.
Dickkopf-related protein 1 (Homo sapiens), sequence (O94907 whole entry, looked up): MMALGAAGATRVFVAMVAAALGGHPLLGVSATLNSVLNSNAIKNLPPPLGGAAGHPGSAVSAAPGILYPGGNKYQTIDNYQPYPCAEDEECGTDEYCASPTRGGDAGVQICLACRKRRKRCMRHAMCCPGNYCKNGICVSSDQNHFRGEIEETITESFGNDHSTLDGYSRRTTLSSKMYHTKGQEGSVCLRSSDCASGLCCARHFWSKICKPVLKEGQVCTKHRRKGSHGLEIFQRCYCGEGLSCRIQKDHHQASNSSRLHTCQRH
Test [10] relates to Inhibin beta A chain (activin A). Kind of test: INHBA (activin A) binders on microarrays, primary screen, biochemical, small-molecule microarray, 635 nm fluorescence scan (AID 1107).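 Note: mouse activin A protein probed at 4.33 µg/mL on printed slides; score merges bound-protein fluorescence near 667 nm with spot signal-to-noise.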 As to conditions: small-molecule microarray binding, higher = more signal.
For test [11], the system named is Human papillomavirus type 1a protein E7 (residues 44-93). Put plainly: HPV1a E7 fragment binders on microarrays, primary screen, biochemical, small-molecule microarray, residues 44-93, 635 nm fluorescence (AID 1108).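 Note: E7 fragment applied at 1 µg/mL in TBST for 1 h at 4 C; score combines spot fluorescence with its signal to noise ratio.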 As to conditions: small-molecule microarray binding, fluorescence 635 nm; higher = more signal.
A short description of test [12]: modulators of HCV replicon luciferase signal, primary screen, HCV replication inhibitor project, Huh7 cells, luciferase reporter (AID 1109).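 Note: huh7 hepatoma cells harbouring a luciferase neomycin HCV replicon reporter; luciferase luminescence as measure of HCV replicon replication; test concentration not given here.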 The conditions noted are these: 48 h, higher = more signal. A general note: Replicon systems follow genome replication, usually without infectious particles.
The target of test [13] is Left-right determination factor 2 (Homo sapiens) (UniProt O00292). Put plainly: LEFTY2 binders on small-molecule microarrays, primary screen, biochemical, small-molecule microarray, 635 nm fluorescence scan (AID 1110). The conditions noted are these: LEFTY2 binding, higher = more signal.
Left-right determination factor 2 (Homo sapiens), sequence (O00292 whole entry, looked up): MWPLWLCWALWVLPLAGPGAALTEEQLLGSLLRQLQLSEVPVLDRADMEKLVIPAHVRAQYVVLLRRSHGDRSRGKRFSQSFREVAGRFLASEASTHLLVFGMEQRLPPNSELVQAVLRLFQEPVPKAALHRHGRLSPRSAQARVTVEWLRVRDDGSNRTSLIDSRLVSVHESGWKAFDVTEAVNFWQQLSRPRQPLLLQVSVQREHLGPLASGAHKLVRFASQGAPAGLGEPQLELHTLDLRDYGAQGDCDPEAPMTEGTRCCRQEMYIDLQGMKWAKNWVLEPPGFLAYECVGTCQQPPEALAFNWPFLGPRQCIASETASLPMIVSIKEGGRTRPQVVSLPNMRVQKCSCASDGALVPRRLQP
In test [14] the target is Calmodulin-1 (Homo sapiens) (UniProt P0DP23). Kind of test: CALM1 binders on microarrays, EGTA buffer, profiling panel, biochemical, small-molecule microarray, Cy5-labelled CALM1 (AID 1111).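 Note: labelled calmodulin applied in Tris saline Tween buffer holding calcium plus EGTA and DTT.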 The conditions noted are these: Cy5-CALM1 binding fluorescence, higher = more signal.
For test [15] the target is unchanged. Put plainly: calcium-bound CALM1 binders on microarrays, profiling panel, artefact control for SMM control-protein annotation, biochemical, small-molecule microarray, Cy5-labelled CALM1, plus calcium (AID 1112).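 Note: score merges spot fluorescence with signal to noise from triplicate slides.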 As to conditions: Cy5-CALM1 binding fluorescence, higher = more signal.
The nature of test [16]: small-molecule microarray binders of probe aWnt5a, primary screen, biochemical, biotinylated probe, 635/667 nm fluorescence (AID 1113).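 Note: score merges 667 nm fluorescence intensity with signal-to-noise per printed feature.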 The conditions noted are these: higher = more signal.
Test [17] in a line: small-molecule microarray binders of probe aShh, primary screen, biochemical, biotinylated probe, 635/667 nm fluorescence (AID 1114).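 Note: probe is biotin-labelled aShh protein from a stem cell growth factor screen; measures binding of labelled protein to compounds printed on the slide; score merges feature fluorescence at 667 nm with signal-to-noise.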 As to conditions: higher = more signal.
Test [18] in a line: small-molecule microarray binders of probe aNog, primary screen, biochemical, biotinylated probe, 635/667 nm fluorescence (AID 1115).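 Note: probe is biotinylated aNog protein used at 0.15 µg/mL for 1 h at 4 C; z-score combines 667 nm fluorescence of each spot with its signal to noise.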 The conditions noted are these: higher = more signal.
Test [19] concerns the target Torsin-1A-interacting protein 1 (Homo sapiens) (UniProt Q5JTV8). Kind of test: LAP1 binders from COS7 cell lysate, primary screen, small-molecule microarray, 635/667 nm fluorescence (AID 1116). The conditions noted are these: COS7-hLAP1 lysate binding, 635 nm fluorescence, higher = more signal.
The target in test [20] is Alpha-bungarotoxin (Bungarus multicinctus) (UniProt P60615). Put plainly: alpha-bungarotoxin binders on microarray, profiling panel, artefact control for SMM control protein annotation, biochemical, small-molecule microarray, Alexa647 label, 635/667 nm fluorescence (AID 1117). The conditions noted are these: alpha-BTX-A647 binding fluorescence, higher = more signal.
Alpha-bungarotoxin (Bungarus multicinctus), sequence (P60615 whole entry, looked up): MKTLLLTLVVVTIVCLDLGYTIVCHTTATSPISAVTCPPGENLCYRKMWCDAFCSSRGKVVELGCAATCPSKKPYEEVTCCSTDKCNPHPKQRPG

Each structure is given as a SMILES string. Where “and” joins values, the source holds several entries; their conditions need not be identical. Equal entries are not always repeated. Calls of active or inactive are those of the source.

Torsin-1A-interacting protein 1 (Homo sapiens), sequence (Q5JTV8 whole entry, looked up): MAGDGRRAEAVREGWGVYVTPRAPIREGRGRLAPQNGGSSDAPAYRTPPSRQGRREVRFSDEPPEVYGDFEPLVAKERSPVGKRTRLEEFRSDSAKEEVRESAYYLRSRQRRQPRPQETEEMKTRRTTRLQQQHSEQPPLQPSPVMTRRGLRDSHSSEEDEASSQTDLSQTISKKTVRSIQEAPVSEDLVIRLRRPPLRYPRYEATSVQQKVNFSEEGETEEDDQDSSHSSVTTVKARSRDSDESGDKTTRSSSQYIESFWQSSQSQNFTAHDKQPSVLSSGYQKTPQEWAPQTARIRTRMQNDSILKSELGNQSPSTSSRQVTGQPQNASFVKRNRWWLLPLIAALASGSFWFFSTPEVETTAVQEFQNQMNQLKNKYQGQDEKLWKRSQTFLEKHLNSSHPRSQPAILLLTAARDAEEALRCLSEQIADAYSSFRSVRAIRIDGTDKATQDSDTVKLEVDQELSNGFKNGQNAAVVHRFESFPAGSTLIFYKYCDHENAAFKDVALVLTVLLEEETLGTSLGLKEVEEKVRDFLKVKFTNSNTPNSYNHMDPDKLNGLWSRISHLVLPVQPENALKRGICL
Epidermal growth factor receptor (Homo sapiens), sequence (P00533 whole entry, looked up): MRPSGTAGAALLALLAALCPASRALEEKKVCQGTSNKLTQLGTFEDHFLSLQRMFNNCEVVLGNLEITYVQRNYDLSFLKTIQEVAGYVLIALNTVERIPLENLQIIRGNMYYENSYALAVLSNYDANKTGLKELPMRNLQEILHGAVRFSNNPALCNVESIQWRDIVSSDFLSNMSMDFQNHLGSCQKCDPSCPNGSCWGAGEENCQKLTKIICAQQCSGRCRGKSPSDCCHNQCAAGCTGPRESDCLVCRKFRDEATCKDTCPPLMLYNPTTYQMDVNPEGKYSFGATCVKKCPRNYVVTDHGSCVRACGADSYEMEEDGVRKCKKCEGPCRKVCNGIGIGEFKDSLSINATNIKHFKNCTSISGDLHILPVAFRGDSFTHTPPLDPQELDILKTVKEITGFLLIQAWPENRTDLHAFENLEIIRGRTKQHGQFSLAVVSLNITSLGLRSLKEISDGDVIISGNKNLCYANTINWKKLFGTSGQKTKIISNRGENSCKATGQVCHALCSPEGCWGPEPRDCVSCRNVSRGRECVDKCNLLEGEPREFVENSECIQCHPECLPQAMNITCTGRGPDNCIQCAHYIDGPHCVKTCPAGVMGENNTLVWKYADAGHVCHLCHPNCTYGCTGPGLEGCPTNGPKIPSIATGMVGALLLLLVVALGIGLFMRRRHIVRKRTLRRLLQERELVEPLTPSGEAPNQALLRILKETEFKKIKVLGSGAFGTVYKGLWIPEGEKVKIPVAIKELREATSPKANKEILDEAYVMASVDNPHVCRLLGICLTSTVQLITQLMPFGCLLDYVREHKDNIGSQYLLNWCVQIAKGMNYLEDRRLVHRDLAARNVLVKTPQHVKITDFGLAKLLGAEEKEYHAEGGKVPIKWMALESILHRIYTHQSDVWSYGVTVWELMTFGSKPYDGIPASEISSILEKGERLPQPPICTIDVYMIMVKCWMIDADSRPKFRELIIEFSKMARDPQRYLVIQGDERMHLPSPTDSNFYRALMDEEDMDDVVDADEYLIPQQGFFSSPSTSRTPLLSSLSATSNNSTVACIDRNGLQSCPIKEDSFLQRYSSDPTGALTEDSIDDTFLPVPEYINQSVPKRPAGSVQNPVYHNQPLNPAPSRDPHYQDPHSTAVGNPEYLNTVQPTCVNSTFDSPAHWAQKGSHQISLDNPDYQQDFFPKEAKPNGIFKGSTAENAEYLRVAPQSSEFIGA

As to `C=CCN(CCCCC)C(=O)C1N(CCCCCCO)C(=O)C2C(C(=O)O)C3C=CC21O3` (stereo not given), the composite z-score was 1.34 and 1.33 in test [1]; -0.3 and -0.257 in test [2]; 0.933 and 0.677 in [3]; -1.23 and -1.99 in test [5]; -0.699 and -1.32 in [6]; -1.76 and -2.1 in [7]. The composite z-score was -2.21 and -0.897 in [8]; -3.08 and -2.95 in test [9]; -0.194 and -1.46 in test [10]; -0.37 and -0.151 in [11]; -0.978 and -2.49 in [13]; -1.53 and -0.747 in [14]. The composite z-score is -0.155 and 0.379 in [15]; -0.256 and -0.258 in test [16]; -0.0626 and -0.156 in test [17]; -0.0784 and -0.208 in test [18]; 0.257 and -1.03 in test [19]; -1.31 and -1.22 in test [20]. Moreover, the z-score was -0.372 (inactive) and 0.305 (inactive) in test [4]; -0.415 and -0.545 in test [12].

Consider `COC(=O)C1=C(C)N(Cc2ccccc2)[C@]23O[C@](C(=O)OC)(C(=O)N2[C@@H]1c1ccccc1)[C@H]1CCCC(=O)[C@H]13`, for which the composite z-score in test [1] is 0.355 and 0.285; in [2], 0.0172 and -0.338; in [3], -0.298 and -0.45; in test [5], 0.526 and 0.72; in test [6] it was 0.201 and 0.287; in test [7], 0.218 and 0.506. Further, the composite z-score in test [8] is 0.336 and 0.515; in [9], 0.421 and 0.508; in test [10], 0.518 and 0.15; in [11], -0.525 and 0.155; in test [13], 0.877 and 0.588; in test [14], -0.127 and -0.222. In addition, the composite z-score in test [15] was 0.0491 and -0.499; in test [16], -0.0792 and -0.0462; in test [17], -0.0146 and -0.0553; in test [18], -0.275 and -0.367; in test [19], 0.206 and 0.139; in [20], 0.787 and 0.0026. The z-score is -0.0479 (inactive) and -1.41 (inactive) in test [4]; -3.35 and -1.15 in test [12].

Take `C=CCN(C(=O)C(c1cccs1)N(C(=O)/C=C\C(=O)O)c1ccc(CCO)cc1)c1ccc(OC)cc1` (stereo not given): the composite z-score in test [1] is -0.087 and -1.23; in test [2], -0.26 and 0.0389; in test [3], 0.822 and 1.13; in test [5] it was -1.94 and -2.06; in test [6], -1.57 and -1.13; in test [7], -1.46 and -2.92. The composite z-score is -1.38 and -2.79 in test [8]; -2.88 and -3.33 in test [9]; -1.56 and -1.86 in [10]; -1.01 and -1.64 in [11]; -3 and -5.82 in [13]; -0.453 and -1.54 in test [14]. The composite z-score in test [15] is 0.742 and -0.222; in [16], -0.203 and -0.27; in [17] it was -0.0709 and -0.138; in test [18] it was -0.541 and -0.126; in test [19], -1.16 and -1.72; in test [20], -0.664 and -2.33. The z-score in [4] was 0.0213 (inactive) and 0.54 (inactive); in [12] it was -0.465 and -0.171.

Consider `CCCNC(=O)OC[C@H]1O[C@H](CCON=C(C)CCN2CCc3nc(-c4ccccc4)c(-c4ccccc4)cc3C2)C=C[C@@H]1Oc1ccc(OC)cc1`, for which the composite z-score in test [1] was 0.274; in [2], -0.128; in test [3], -0.155; in [5], 0.0705; in test [6], -0.0859; in [7], 0.0142. The composite z-score is 0.254 in [8]; 0.431 in test [9]; 0.67 in test [10]; 0.518 in test [11]; 0.135 in [13]; -0.0233 in test [14]. Also, the composite z-score was -0.0536 in test [15]; -0.0535 in test [16]; -0.0299 in test [17]; -0.321 in test [18]; 0.32 in [19]; 0.316 in test [20]. In addition, the z-score in test [4] was -0.0345 (inactive); in test [12] it was -3.28.
